LASV entry inh – blocks Lassa virus binding to or entry into cells | Lassa virus pseudotype entry inhibition, cell reporter | Potency, µM (series often up to 37.9 µM), inactives show at the top dose activity change, negative = inhibition, usual class: inhibitors | 300,000 tested, 1.2% active | AID 540256; calls by dose curve; tested in HEK293 cells; also: potency is read from the fitted curve at half-maximal effect; nearly all actives have a fitted effect of over 50% in size
HCMV inh – blocks human cytomegalovirus replication. HFF cells, HCMV-luciferase reporter, 72 h; hits give low values. activity change, negative = inhibition, % at 57.5 µM. 410,000 tested, 4.5% active. AID 1259415; in the data active = activity change below about -60%; inconclusive = no clear call, values can overlap the other calls; inactive = above about -39%
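Luciferase read-out from HCMV-luciferase-infected HFFs (MOI 1 PFU/cell) 72 h post infection at 37C; compounds added after 16 h cell attachment; activity normalized between buffer-only basal and Salinomycin (10uM) inhibitor controls.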
MARV entry inh – blocks Marburg virus binding to or entry into cells; Marburg virus pseudotyped entry inhibition, cell reporter; Potency, µM (highest dose often 37.8 µM), inactives show at the top dose activity change, negative = inhibition, hits mostly inhibitors; 300,000 tested, 1.8% active; calls by dose curve; tested in HEK293 cells; also: potency is read from the fitted curve at half-maximal effect
VACV Venus inh – inhibitors of vaccinia virus (Venus reporter); Vaccinia virus Venus reporter expression, fluorescence; Potency, µM (series often up to 36.5 µM), for the others: at the top dose activity change, negative = inhibition, most hits filed as inhibitors; 330,000 tested, 0.46% active; calls by dose curve; tested in A549 cells; also: potency is read from the fitted curve at half-maximal effect; nearly all actives have a fitted effect of over 30% in size
VACV mCherry inh – vaccinia inhibition (mCherry reporter); Vaccinia virus mCherry reporter infection, fluorescence; Potency, µM (top dose mostly 36.5 µM), inactives show at the top dose activity change, negative = inhibition, hits mostly inhibitors; 310,000 tested, 0.63% active; calls by dose curve; tested in A549 cells; also: potency is read from the fitted curve at half-maximal effect; nearly all actives have a fitted effect of over 35% in size
HCV inh – inhibitors of hepatitis C virus infection; Potency, µM (series often up to 41.8 µM), without a hit: top-dose activity change, negative = inhibition, actives largely listed as inhibitors; Huh7.5.1 HCVcc-Cre infection, luciferase reporter, 44 h; 340,000 tested, 3.4% active; AID 651820; active = well fitted inhibition curve with a large enough effect; inconclusive = small, poorly fitted or top-dose-only effect, or another doubt; inactive = no such curve, though single readings can be large or run the other way; also: potency is read from the fitted curve at half-maximal effect
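A cell-based infection assay in which seeded cells (1,000 per well) receive test compound after 4 h, are inoculated with HCVcc-Cre at approximately 0.5 moi, and are incubated 44 h before luminescence detection.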
Starred values were filed as active, the others as inactive; i = inactive; ? = inconclusive; · = not tested or not shown; ! = a repeat was not active; [ ] = dose if it differs, or a comment. Compounds with a hit are over-represented: about 7.8% of the library has one in this group of screens. % is scaled to controls: 0 for no effect and ±100 for the full control effect.

SMILES	LASV entry inh	HCMV inh	MARV entry inh	VACV Venus inh	VACV mCherry inh	HCV inh
O=C(Cn1cc(SCc2c(F)cccc2Cl)c2ccccc21)N1CCCCCC1	?	83.3	·	-16.7%	i	·
CCOc1ccc(CCNC(=O)c2ccc(C)c(S(=O)(=O)N3CCOCC3)c2)cc1OCC	?	-5.1	?	-20.7%	-4.0%	10µM*
COC(=O)c1ccccc1NC(=O)C(C)n1nc(C)c2c(C)n(-c3ccccc3)nc2c1=O (stereo not given)	·	?	·	·	·	-16.4%
CCN(c1ccccc1)S(=O)(=O)c1ccc(OC)c(NC(=O)CNCCc2ccccc2)c1	?	-33.0	?	-23.7%	-10.9%	7.08µM*
CCOc1ccc(OCC)c(NS(=O)(=O)c2c(C)[nH]c(=O)[nH]c2=O)c1	-3.5%[46.1 µM]	0.0	·	-8.2%	-8.4%	·
O=C(CSc1ncn[nH]1)NCCc1ccccc1	-4.0%	7.2	13.5%	-14.6%	-16.5%	5.1%
CN1CCN2c3ccccc3Cc3ccccc3C2C1 (stereo not given)	?	?	5.62µM*	-17.3%	-19.1%	4.2%[8.37 µM]
O=C(Cc1cccs1)Nc1nc(-c2ccc(F)c(F)c2)cs1	?	16.3	-1.5%[46.1 µM]	-8.1%	?	?
CCc1ccc(CN(Cc2ccco2)C(=O)COc2ccccc2Cl)cc1	-10.3%[46.1 µM]	-5.8	?	-2.2%	-6.3%	·
O=S(=O)(c1ccccc1)c1nnn2c1nc(N1CCN(c3ccccc3)CC1)c1cc(Cl)ccc12	·	11.3	10.9%[46.1 µM]	-15.7%	-18.0%	·
O=C(NNC1=Nc2cccc3cccc1c23)c1ccc(Br)cc1	-16.0%[46.1 µM]	-61.7*	?	10.4%	?	?
Cc1ccc(-c2ccc(=O)n(Cc3ccc(F)cc3)n2)cc1	-2.2%[46.1 µM]	-63.2*!	0.3%[46.1 µM]	-11.0%[7.34 µM]	-11.8%[7.34 µM]	-12.9%
Cc1csc(NC(=O)c2ccccc2O)n1	-8.0%	58.9	?	-16.4%	·	26.5%
O=C(NCc1ccncc1)c1cc2ccccc2nc1Cl	16.7%[46.1 µM]	-79.2*	10.0%[46.1 µM]	-0.2%	-5.6%	-5.2%
COc1cc(OC)cc(C(=O)Nc2cc(NC(=O)c3ccco3)ccc2OC)c1	-30.1%	-27.7	0.2%[46.1 µM]	?	?	10µM*
CCC(c1nnnn1C(C)(C)C)N1CCN(Cc2ccccc2OC)CC1 (stereo not given)	·	-71.8*	·	·	·	1.1%
Cc1ccc(CNc2ncnc3sc(C(=O)N4CCCC(C(N)=O)C4)c(C)c23)o1 (stereo not given)	·	·	·	4.0%	-3.9%	·
CCC(Sc1nnc(C)n2c1cc1sccc12)C(=O)Nc1ccccc1F (stereo not given)	-9.6%[46.1 µM]	-64.3*	·	-4.1%	-14.5%	·
O=C(C1CCCCC1)N1CC(=O)N2CCc3ccccc3C2C1 (stereo not given)	?	·	?	-1.8%	-5.0%	·
Nc1c(S(=O)(=O)O)cc(Nc2ccc(Nc3nc(Cl)nc(Nc4ccc(S(=O)(=O)O)cc4)n3)c(S(=O)(=O)O)c2)c2c1C(=O)c1ccccc1C2=O	?	·	14.1µM*	-28.7%	-12.2%	·
O=C(Nc1cc(Cl)cc(Cl)c1)c1ccc(F)c(S(=O)(=O)NC2CCCCC2)c1	-3.4%[46.1 µM]	-20.7	·	-23.3%	-7.1%	·
Cc1c(C)n(CCN(C)C)c2ccc(C(=O)OCCN(C)C)cc12	·	-9.9	·	·	·	11.2µM*
Cc1ccccc1Cn1cc(NC(=O)CSc2nc3c(c(C(F)(F)F)n2)CCc2ccccc2-3)cn1	5.8%	-27.2	?	·	·	12.6µM*
Cc1cccc(C(=O)N2CCc3cc(CNC(=O)CCc4ccccc4)ccc32)c1	-23.3%[46.1 µM]	-21.8	·	-11.9%	i	·
COc1ccc(CCNC(=O)c2ccncc2)cc1OC	8.5%	-23.0	-27.1%	-1.5%	·	-22.3%
SMILES	LASV entry inh	HCMV inh	MARV entry inh	VACV Venus inh	VACV mCherry inh	HCV inh
O=C(NNC(=O)C1CCN(Cc2ccccc2)CC1)c1cccc(Cl)c1	-0.5%	-11.6	?	-19.0%	·	10µM*
CC(C)OCCCNC(=O)c1ccc(CSc2nc3cccnc3n2Cc2ccccc2)cc1	2.0%[46.1 µM]	-97.8*	·	-22.0%	-28.6%	·
Cc1nc(NC(=O)c2ccccc2)sc1-c1csc(NCCc2ccccc2)n1	-3.9%	?	?	·	·	10µM*
O=C(CCN1C(=O)C2C3C=CC(C4CC34)C2C1=O)OCC(=O)c1ccccc1 (stereo not given)	13.5%	-82.8*	3.6%	-9.4%	-1.3%	11.1%
CCn1c2ccccc2c2cc(NC(=O)c3cc(OC)cc(OC)c3)ccc21	?	-92.1*	?	?	-24.6%	?
O=C(Nc1ccc(F)cc1)c1cccc(N2CCCS2(=O)=O)c1	?	1.6	·	-1.4%[7.34 µM]	-9.4%[7.34 µM]	·
O=S(=O)(c1ccc(NC(=S)NCc2ccncc2)cc1)N1CCCCC1	8.8%[46.1 µM]	-64.7*	?	-23.5%	-11.0%	3.0%
COc1cccc(NC(=O)Cn2cc(S(=O)(=O)Cc3ccccc3F)c3ccccc32)c1	-7.3%[46.1 µM]	0.0	·	-20.5%	-20.2%	·
CCCCN(CC)CCCNC(=O)Nc1sc2nc3n(c(=O)c2c1C)CCC(C)CC3 (stereo not given)	·	-37.2	10µM*	-4.6%	i	·
Nc1[nH]c2cc([N+](=O)[O-])ccc2c1-c1ccccn1	-29.3%[46.1 µM]	19.5	-24.6%[46.1 µM]	56.2%	?	12.6µM*
Cc1nn(Cc2ccc(Cl)cc2Cl)c(C)c1NC(=O)C1C2CCC(O2)C1C(=O)O (stereo not given)	5.2%	-63.6*	-23.5%[46.1 µM]	-27.1%	?	?
O=c1ccc2cc3ccoc3c(O)c2o1	·	23.4	·	-8.5%	0.9%	1µM*
CC(C)(C)c1ccc(S(=O)(=O)Nc2ccc(Cc3ccncc3)cc2)cc1	10µM*	?	?	-28.0%	-28.3%	?
Cc1csc(SCC(=O)Nc2sc3c(c2C#N)CCC3)n1	-23.3%	-3.1	?	-22.7%	·	?
CC(=O)N1c2ccc(S(=O)(=O)NCCC(=O)NCCc3ccc(Cl)cc3)cc2CC1C (stereo not given)	·	-61.5*	·	15.5%[7.34 µM]	10.7%[7.34 µM]	?
COc1ccc(C2=NN(S(C)(=O)=O)C(c3cn(-c4ccccc4)nc3-c3cccs3)C2)cc1 (stereo not given)	14.9%[46.1 µM]	50.6	19.8%[46.1 µM]	-13.0%[7.34 µM]	-8.1%[7.34 µM]	·
Cc1c(C(=O)Nc2ccc(Br)cc2)cnn1C	?	117.7	8.2%	-2.3%	-8.5%	8.4%
CC(C)(C)c1ccc(S(=O)(=O)/N=C2\C=C(NS(=O)(=O)c3ccccc3)C(=O)c3ccccc32)cc1	?	-10.9	-11.1%[46.1 µM]	6.9%	i	-19.2%
O=C(Nc1ccc(Cl)c(C(F)(F)F)c1)c1cc2nc(-c3ccc4c(c3)OCO4)cc(C(F)(F)F)n2n1	29.8%[46.1 µM]	13.7	-5.8%[46.1 µM]	-5.3%	-4.6%	·
Cc1nn(Cc2ccc(Cl)cc2)c(C)c1NC(=O)CSc1nc2c(c(C(F)(F)F)n1)CCc1ccccc1-2	-19.8%[14.3 µM]	-30.1	11.6µM*	-11.4%	-11.3%	·
COc1ccc(NC(=O)N2CCCC(c3nc(-c4ccc(C(C)C)cc4)no3)C2)cc1 (stereo not given)	1.8%	?	-25.6%	·	·	10µM*
